Data taken from PubChem BioAssay (EPA / NIEHS).
The source made the active and inactive calls. Rule for the calls: active = hit-call score of the fitted dose curve at least 0.9, where 1 is the maximum; inactive = score below 0.9.

What was measured:
[1] = CEETOX_H295R_PROG: CeeTox H295R High-throughput Steroidogenesis Assay for Progesterone (PROG) (AID 2283442); details: actives raise or lower the signal
In short: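 Steps: seed H295R cells and let them adhere overnight; prime 48 h with 10 uM forskolin; dose with compound in DMSO at 0.1% final for 48 h; extract medium steroids with MTBE; measure progesterone by LC-MS/MS. MTT viability was run in the same wells.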

[2] = read-out: Tumor necrosis factor receptor superfamily member 6 (Homo sapiens) (UniProt P25445); test: LTEA_HepaRG_FAS: Life Technologies and Expression Analysis (LTEA) Assay for Fas cell surface death receptor (FAS) using HepaRG (AID 2283447); details: mRNA level, 48 h; actives raise or lower the signal
In short: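 Differentiated human HepaRG cells, pre-cultured 48 h, were exposed in duplicate for 48 h to 8-point half-log concentrations (top 100 uM, 0.5% DMSO) in serum-free induction medium; FAS mRNA measured by qRT-PCR, normalized to ACTB/GAPDH/POLR2A, bidirectional fit versus DMSO.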

[3] = read-out: Cyclin D2 (CCND2), CCND2 (gene 894); test: LTEA_HepaRG_CCND2: Life Technologies and Expression Analysis (LTEA) Assay for Cyclin D2 (CCND2) using HepaRG (AID 2283449); details: mRNA level, 48 h; actives raise or lower the signal;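 note: CCND2 transcript measured by TaqMan qRT-PCR and normalised to three housekeeping genes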
In short: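 In this HepaRG study, an eight-point concentration series (max 100 uM, 0.5% DMSO) is applied for 48 h. CCND2 mRNA change is derived by qRT-PCR normalised to ACTB, GAPDH and POLR2A.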

[4] = read-out: Cyclin Dependent Kinase Inhibitor 1A (CDKN1A), CDKN1A (gene 1026); test: LTEA_HepaRG_CDKN1A: Life Technologies and Expression Analysis (LTEA) Assay for Cyclin Dependent Kinase Inhibitor 1A (CDKN1A) using HepaRG (AID 2283450); details: mRNA level, 48 h; actives raise or lower the signal
In short: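 Read-out is CDKN1A mRNA by TaqMan qRT-PCR, normalized to three housekeeping genes and fitted in both directions against the DMSO baseline. Human HepaRG cells were treated 48 h with test chemicals up to 100 uM in half-log steps, 0.5% DMSO.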

[5] = read-out: catalase (CAT), CAT (gene 847); test: LTEA_HepaRG_CAT: Life Technologies and Expression Analysis (LTEA) Assay for catalase (CAT) using HepaRG (AID 2283452); details: mRNA level, 48 h; actives raise or lower the signal;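 for AC50: TaqMan qRT-PCR signal normalized to ACTB GAPDH and POLR2A housekeeping genes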
In short: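 Differentiated HepaRG cells in serum-free induction medium were dosed 48 h in duplicate, eight half-log concentrations from 100 uM in 0.5% DMSO. Transcript measured by TaqMan qRT-PCR, normalised to ACTB/GAPDH/POLR2A, fitted bidirectionally against DMSO.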

[6] = read-out: flavin-containing dimethylaniline monooxygenases 3 (FMO3), FMO3 (gene 2328); test: LTEA_HepaRG_FMO3: Life Technologies and Expression Analysis (LTEA) Assay for flavin-containing dimethylaniline monooxygenases 3 (FMO3) using HepaRG (AID 2283453); details: mRNA level, 48 h; actives raise or lower the signal;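 for AC50: FMO3 transcript by TaqMan qRT-PCR normalized to ACTB GAPDH and POLR2A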
In short: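 FMO3 transcript quantified by TaqMan qRT-PCR against three housekeeping genes after 48 h chemical exposure of HepaRG cells. Eight-point half-log series, top 100 uM, 0.5% DMSO vehicle; phenobarbital 1mM induction control; up- or down-regulation fitted.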

[7] = read-out: Cytochrome P450 (CYP1A1), CYP1A1 (gene 1543); test: LTEA_HepaRG_CYP1A1: Life Technologies and Expression Analysis (LTEA) Assay for Cytochrome P450 (CYP1A1) using HepaRG (AID 2283454); details: mRNA level, 48 h; actives raise or lower the signal
In short: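 HepaRG, 48 h post-plating switched to serum-free induction medium; 8-pt conc-response (top 100 uM, half-log, 0.5% DMSO), duplicates, 48 h. Lysis in RLT, TaqMan qRT-PCR for CYP1A1; gain or loss vs DMSO.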

[8] = read-out: CFLAR gene, CFLAR (gene 8837); test: LTEA_HepaRG_CFLAR: Life Technologies and Expression Analysis (LTEA) Assay for CFLAR gene using HepaRG (AID 2283455); details: mRNA level, 48 h; actives raise or lower the signal
In short: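 Gain- or loss-of-signal changes in CFLAR transcript were fitted bidirectionally relative to 0.5% DMSO. Cells (HepaRG, duplicate wells) were dosed for 48 h across eight half-log concentrations topping at 100 uM; quantitation by TaqMan qRT-PCR.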

[9] = read-out: Forkhead box O1 (FOXO1), FOXO1 (gene 2308); test: LTEA_HepaRG_FOXO1: Life Technologies and Expression Analysis (LTEA) Assay for Forkhead box O1 (FOXO1) using HepaRG (AID 2283456); details: mRNA level, 48 h; actives raise or lower the signal
In short: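 Using one lot of HepaRG hepatic cells kept in 0.5% DMSO, the team applied test chemicals in duplicate, half-log dilutions from 100 uM, for 48 h. Expression, normalised to ACTB/GAPDH/POLR2A, was compared with vehicle in either direction.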

[10] = read-out: growth arrest and DNA damage 45 (GADD45A), GADD45A (gene 1647); test: LTEA_HepaRG_GADD45A: Life Technologies and Expression Analysis (LTEA) Assay for growth arrest and DNA damage 45 (GADD45A) using HepaRG (AID 2283458); details: mRNA level, 48 h; actives raise or lower the signal
In short: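 Transcript induction or loss, quantified by TaqMan qRT-PCR against three housekeeping genes, is the read-out. HepaRG cells received chemicals for 48 h across eight half-log concentrations from 100 uM in 0.5% DMSO; gain and loss fitted relative to DMSO.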

[11] = read-out: Forkhead box O3 (FOXO3), FOXO3 (gene 2309); test: LTEA_HepaRG_FOXO3: Life Technologies and Expression Analysis (LTEA) Assay for Forkhead box O3 (FOXO3) using HepaRG (AID 2283459); details: mRNA level, 48 h; actives raise or lower the signal
In short: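 Gene-expression endpoint: FOXO3 transcript level by qRT-PCR in HepaRG cultures treated 48 h with chemicals up to 100 uM (half-log, 0.5% DMSO vehicle).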

[12] = read-out: ABC Transporter (ABCB1), ABCB1 (gene 5243); test: LTEA_HepaRG_ABCB1: Life Technologies and Expression Analysis (LTEA) Assay for ABC Transporter (ABCB1) using HepaRG (AID 2283460); details: mRNA level, 48 h; actives raise or lower the signal
In short: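 Human liver HepaRG line treated 48 h with up to 100 uM compound (eight half-log points, 0.5% DMSO); ABCB1 mRNA change fitted bidirectionally against DMSO controls.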

[13] = read-out: growth arrest and DNA damage 45 (GADD45B), GADD45B (gene 4616); test: LTEA_HepaRG_GADD45B: Life Technologies and Expression Analysis (LTEA) Assay for growth arrest and DNA damage 45 (GADD45B) using HepaRG (AID 2283461); details: mRNA level, 48 h; actives raise or lower the signal
In short: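 HepaRG, ~100,000 cells/well, 48 h plating; serum-free induction medium; cpd 100 uM top, half-log x8, 0.5% DMSO, duplicate, 48 h; lysis in RLT, RNA isolation, qRT-PCR; norm ACTB/GAPDH/POLR2A; bidirectional fit vs DMSO.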

[14] = read-out: ABC Transporter (ABCC3), ABCC3 (gene 8714); test: LTEA_HepaRG_ABCC3: Life Technologies and Expression Analysis (LTEA) Assay for ABC Transporter (ABCC3) using HepaRG (AID 2283462); details: mRNA level, 48 h; actives raise or lower the signal
In short: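 Human HepaRG, 48 h dosing, 8-pt half-log series from 100 uM, 0.5% DMSO vehicle, duplicates. ABCC3 mRNA by TaqMan qRT-PCR, housekeeping-normalized; bidirectional curve fit vs DMSO.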

[15] = read-out: ABC Transporter (ABCB11), ABCB11 (gene 8647); test: LTEA_HepaRG_ABCB11: Life Technologies and Expression Analysis (LTEA) Assay for ABC Transporter (ABCB11) using HepaRG (AID 2283463); details: mRNA level, 48 h; actives raise or lower the signal
In short: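 Using HepaRG cultures held in 0.5% DMSO, chemicals were tested at half-log dilutions from 100 uM for 48 h. Induction or suppression of ABCB11 mRNA, normalized to ACTB, GAPDH and POLR2A, was fitted bidirectionally against vehicle.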

[16] = read-out: ABC Transporter (ABCC2), ABCC2 (gene 1244); test: LTEA_HepaRG_ABCC2: Life Technologies and Expression Analysis (LTEA) Assay for ABC Transporter (ABCC2) using HepaRG (AID 2283464); details: mRNA level, 48 h; actives raise or lower the signal
In short: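 HepaRG, 48 h post-plating; serum-free induction medium; cpd 8-pt, 100 uM top, half-log, 0.5% DMSO, duplicate, 48 h. Readout: ABCC2 mRNA by qRT-PCR, norm. ACTB/GAPDH/POLR2A. Bidirectional fit vs DMSO baseline.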

[17] = read-out: Broad substrate specificity ATP-binding cassette transporter ABCG2 (Homo sapiens) (UniProt Q9UNQ0); test: LTEA_HepaRG_ABCG2: Life Technologies and Expression Analysis (LTEA) Assay for ABC Transporter (ABCG2) using HepaRG (AID 2283465); details: mRNA level, 48 h; actives raise or lower the signal
In short: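 Gene expression of ABCG2 in HepaRG liver cells is quantified by qRT-PCR following 48 h exposure across an eight-point series topping at 100 uM. Values come from bidirectional fitting relative to DMSO vehicle.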

[18] = read-out: Cyclin D1 (CCND1), CCND1 (gene 595); test: LTEA_HepaRG_CCND1: Life Technologies and Expression Analysis (LTEA) Assay for Cyclin D1 (CCND1) using HepaRG (AID 2283451); details: mRNA level, 48 h; actives raise or lower the signal;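 note: TaqMan qRT-PCR transcript level normalised to ACTB GAPDH and POLR2A housekeeping genes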
In short: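 HepaRG plated 48 h, medium switched to serum-free induction medium, chemicals added in duplicate (top 100 uM, half-log steps, 0.5% DMSO) for 48 h, cells lysed, RNA measured by TaqMan qRT-PCR.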

[19] = read-out: Fatty acid synthase (Homo sapiens) (UniProt P49327); test: LTEA_HepaRG_FASN: Life Technologies and Expression Analysis (LTEA) Assay for Fatty Acid Synthase (FASN) using HepaRG (AID 2283448); details: mRNA level, 48 h; actives raise or lower the signal
In short: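 Cells were plated, cultured 48 h, switched to serum-free induction medium, then dosed in duplicate (max 100 uM, half-log dilutions, 0.5% DMSO) for 48 h. RNA was then isolated and FASN quantified by qRT-PCR.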

Measured: AC50

Broad substrate specificity ATP-binding cassette transporter ABCG2 (Homo sapiens), sequence (Q9UNQ0 whole entry, looked up): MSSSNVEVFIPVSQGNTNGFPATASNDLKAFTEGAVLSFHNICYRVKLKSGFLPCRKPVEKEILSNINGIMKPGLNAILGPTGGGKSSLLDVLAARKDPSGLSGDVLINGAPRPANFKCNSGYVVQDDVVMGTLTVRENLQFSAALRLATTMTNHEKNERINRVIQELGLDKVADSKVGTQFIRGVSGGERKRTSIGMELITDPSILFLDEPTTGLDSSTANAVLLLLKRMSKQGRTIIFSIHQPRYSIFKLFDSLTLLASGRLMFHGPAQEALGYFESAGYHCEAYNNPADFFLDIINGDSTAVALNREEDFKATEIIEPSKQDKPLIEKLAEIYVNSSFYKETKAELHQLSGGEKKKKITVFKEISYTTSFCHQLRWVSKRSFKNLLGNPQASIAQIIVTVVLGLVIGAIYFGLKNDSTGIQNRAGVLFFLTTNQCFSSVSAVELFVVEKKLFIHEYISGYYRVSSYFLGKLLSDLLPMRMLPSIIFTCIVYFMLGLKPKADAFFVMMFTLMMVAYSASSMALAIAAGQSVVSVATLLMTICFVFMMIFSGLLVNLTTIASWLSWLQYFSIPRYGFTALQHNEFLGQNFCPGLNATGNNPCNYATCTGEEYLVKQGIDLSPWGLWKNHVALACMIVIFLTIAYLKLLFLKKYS
Fatty acid synthase (Homo sapiens), sequence (P49327 whole entry, looked up): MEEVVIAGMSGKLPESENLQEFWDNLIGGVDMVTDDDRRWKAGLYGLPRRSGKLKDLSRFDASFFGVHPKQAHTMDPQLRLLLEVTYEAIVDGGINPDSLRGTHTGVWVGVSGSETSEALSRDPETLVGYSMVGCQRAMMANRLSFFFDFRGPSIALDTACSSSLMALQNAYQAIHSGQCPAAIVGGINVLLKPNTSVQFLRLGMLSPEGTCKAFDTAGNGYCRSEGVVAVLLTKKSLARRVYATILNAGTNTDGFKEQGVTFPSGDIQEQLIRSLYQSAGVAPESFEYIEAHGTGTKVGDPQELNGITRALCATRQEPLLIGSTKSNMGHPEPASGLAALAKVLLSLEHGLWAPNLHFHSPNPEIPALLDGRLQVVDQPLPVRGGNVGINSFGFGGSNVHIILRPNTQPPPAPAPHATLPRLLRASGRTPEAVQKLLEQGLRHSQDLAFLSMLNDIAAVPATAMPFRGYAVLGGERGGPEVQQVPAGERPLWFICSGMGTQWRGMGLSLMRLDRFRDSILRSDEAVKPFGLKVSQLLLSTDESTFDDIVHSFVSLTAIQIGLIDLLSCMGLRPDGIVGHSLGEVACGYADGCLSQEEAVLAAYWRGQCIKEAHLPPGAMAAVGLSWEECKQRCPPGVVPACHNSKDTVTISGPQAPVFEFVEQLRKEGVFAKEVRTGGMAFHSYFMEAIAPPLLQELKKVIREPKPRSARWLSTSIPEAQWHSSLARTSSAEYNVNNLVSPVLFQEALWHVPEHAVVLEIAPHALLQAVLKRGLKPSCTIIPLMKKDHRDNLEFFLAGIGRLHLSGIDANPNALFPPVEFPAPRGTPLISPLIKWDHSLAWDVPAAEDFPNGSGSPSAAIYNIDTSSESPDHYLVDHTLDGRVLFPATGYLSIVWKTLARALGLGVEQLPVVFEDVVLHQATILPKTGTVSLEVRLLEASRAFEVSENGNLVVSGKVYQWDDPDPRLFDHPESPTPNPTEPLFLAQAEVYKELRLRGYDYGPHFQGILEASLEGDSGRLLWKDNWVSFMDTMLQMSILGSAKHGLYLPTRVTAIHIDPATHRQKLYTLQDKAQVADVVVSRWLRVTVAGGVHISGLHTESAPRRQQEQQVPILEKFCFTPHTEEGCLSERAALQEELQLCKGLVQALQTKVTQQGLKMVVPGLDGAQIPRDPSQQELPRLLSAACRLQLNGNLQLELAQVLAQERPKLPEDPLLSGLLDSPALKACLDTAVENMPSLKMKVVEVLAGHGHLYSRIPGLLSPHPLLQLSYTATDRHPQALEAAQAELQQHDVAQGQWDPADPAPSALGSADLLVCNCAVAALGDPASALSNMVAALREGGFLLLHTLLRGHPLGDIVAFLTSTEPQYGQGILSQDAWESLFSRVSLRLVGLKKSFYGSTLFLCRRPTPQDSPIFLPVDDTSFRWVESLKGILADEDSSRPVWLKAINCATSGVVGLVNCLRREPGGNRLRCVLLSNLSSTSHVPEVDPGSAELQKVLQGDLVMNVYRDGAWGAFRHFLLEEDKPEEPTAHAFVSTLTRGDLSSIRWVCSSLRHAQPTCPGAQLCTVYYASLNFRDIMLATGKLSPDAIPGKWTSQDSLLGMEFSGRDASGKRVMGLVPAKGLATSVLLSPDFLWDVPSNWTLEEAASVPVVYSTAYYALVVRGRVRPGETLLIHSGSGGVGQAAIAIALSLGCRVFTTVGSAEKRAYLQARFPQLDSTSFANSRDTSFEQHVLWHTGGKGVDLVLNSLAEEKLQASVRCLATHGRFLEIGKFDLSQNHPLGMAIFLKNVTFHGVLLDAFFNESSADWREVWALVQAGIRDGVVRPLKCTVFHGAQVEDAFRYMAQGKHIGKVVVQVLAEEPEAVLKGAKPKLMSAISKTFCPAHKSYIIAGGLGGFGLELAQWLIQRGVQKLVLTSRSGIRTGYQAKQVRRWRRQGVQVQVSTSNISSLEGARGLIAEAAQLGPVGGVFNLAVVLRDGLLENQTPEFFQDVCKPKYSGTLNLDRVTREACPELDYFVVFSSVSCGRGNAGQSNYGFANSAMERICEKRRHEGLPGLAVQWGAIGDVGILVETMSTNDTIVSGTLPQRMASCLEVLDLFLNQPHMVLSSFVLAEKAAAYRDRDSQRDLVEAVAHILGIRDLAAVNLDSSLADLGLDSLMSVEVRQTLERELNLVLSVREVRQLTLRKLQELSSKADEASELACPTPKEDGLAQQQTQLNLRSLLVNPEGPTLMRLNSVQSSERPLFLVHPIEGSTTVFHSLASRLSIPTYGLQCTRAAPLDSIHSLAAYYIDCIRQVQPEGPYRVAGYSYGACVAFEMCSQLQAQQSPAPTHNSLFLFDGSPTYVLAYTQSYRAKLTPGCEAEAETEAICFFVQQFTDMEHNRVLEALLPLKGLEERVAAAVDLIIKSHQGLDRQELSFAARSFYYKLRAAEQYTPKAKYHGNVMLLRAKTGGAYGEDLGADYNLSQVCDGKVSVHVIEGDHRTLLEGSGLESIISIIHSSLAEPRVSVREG

O=C(Nc1ccc([N+](=O)[O-])cc1Cl)c1cc(Cl)ccc1O
active: [2] 3.08 µM | [5] 2.85 µM | [6] 2.69 µM | [7] 0.147 µM | [8] 2.33 µM | [9] 3.33 µM | [10] 4.29 µM | [12] 2.25 µM | [13] 3.32 µM | [14] 3.52 µM | [15] 3.37 µM | [16] 3.13 µM | [17] 17 µM
inactive: [1] | [3] | [4] | [11]

Cc1nn(C)c(Oc2ccccc2)c1C=NOCc1ccc(C(=O)OC(C)(C)C)cc1
inactive: [8] | [11] | [13] | [16]
active: [2] 8.31 µM | [4] 6.99 µM | [5] 2.16 µM | [6] 2.87 µM | [7] 19.6 µM | [9] 2.81 µM | [10] 4.15 µM | [12] 9.19 µM | [14] 1.24 µM | [15] 3.08 µM | [17] 3.96 µM

C[C@]12CC[C@@H]3c4ccc(O)cc4C[C@@H](CCCCCCCCCS(=O)CCCC(F)(F)C(F)(F)F)[C@H]3[C@@H]1CC[C@@H]2O (stereo partly drawn)
inactive: [4] | [7] | [8] | [11] | [13] | [17]
active: [2] 0.0482 µM | [3] 0.05 µM | [18] 0.0338 µM | [5] 15.6 µM | [6] 44.4 µM | [9] 0.0681 µM | [10] 0.105 µM | [12] 27.8 µM | [14] 30.9 µM | [15] 10.5 µM | [16] 22.4 µM

COC(=O)c1ccccc1C(=O)O
not listed: [1] | [18] | [19]
inactive: all other assays above

COCCO
not listed: [1] | [2] | [3] | [18]
inactive: all other assays above

CCCCC(CC)COC(=O)c1ccccc1C(=O)O (stereo not drawn)
active: [7] 77.2 µM | [12] 74.9 µM | [15] 41.9 µM
not listed: [1] | [18] | [19]
inactive: all other assays above

CCN(CC)C(=O)c1cccc(C)c1
active: [7] 50 µM | [16] 21.5 µM
not listed: [1] | [18]
inactive: all other assays above
